# Assay outcomes from PubChem.
# This is a sample that favours compounds with a hit; in the whole collection about 2% have one here.
# CHO-K1 Ca ag – nonselective activator or artifact in parental CHO-K1 cells. Fluo-8 calcium fluorescence; scaled to maximal ATP response, vehicle zero. activation, % at 3 µM. 0.48% of 360,000 active. AID 602248; in the data active = activation above about 15%;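 note: untransfected CHO-K1 host cells lacking M1 receptor as counterscreen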
# CHO-K1 Ca PAM – counter-screen for M1 PAMs: effect in parental CHO-K1 cells | ATP EC20, Fluo-8 calcium fluorescence; 0% at ATP EC20, 100% at ATP max | activation, % at 3 µM | 0.02% of 360,000 active;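 active = activation above the run cutoff, the mean activation of all test compounds plus 3 SD, cut at about 40% in these data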;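 note: peak over basal fluorescence ratio in a 140 s read after ATP addition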
# CHRM4 agonist – agonists of human muscarinic M4 receptor (CHRM4). P08173. CHO-K1 hM4/Gqi5, Fluo-8 calcium fluorescence; vehicle 0%, full acetylcholine response 100%. activation, % at 3 µM. 0.14% of 360,000 active;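 active = activation above the run mean over all test wells plus 3 SD, cut at about 32% in these data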;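 note: peak over basal fluorescence ratio per well then scaled between controls; 0% = DMSO wells and 100% = acetylcholine at EC100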
# Target sequence (P08173 whole entry, looked up): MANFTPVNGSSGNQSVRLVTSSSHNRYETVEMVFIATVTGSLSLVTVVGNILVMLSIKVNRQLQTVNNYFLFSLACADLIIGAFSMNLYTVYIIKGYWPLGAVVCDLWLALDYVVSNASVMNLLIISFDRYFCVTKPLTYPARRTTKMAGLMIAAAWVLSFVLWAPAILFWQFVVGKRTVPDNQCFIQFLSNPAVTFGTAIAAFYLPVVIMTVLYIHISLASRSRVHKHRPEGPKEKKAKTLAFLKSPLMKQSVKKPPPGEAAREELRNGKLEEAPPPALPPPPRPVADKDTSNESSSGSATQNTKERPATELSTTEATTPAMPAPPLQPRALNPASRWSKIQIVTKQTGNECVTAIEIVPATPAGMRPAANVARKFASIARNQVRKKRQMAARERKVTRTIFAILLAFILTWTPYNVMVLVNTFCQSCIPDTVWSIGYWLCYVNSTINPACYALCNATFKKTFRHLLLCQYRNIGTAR
# M4 PAM – CHRM4 positive allosteric modulation. 0.4% of 360,000 active. CHO-K1 hM4/Gqi5, Fluo-8 calcium fluorescence, ACh EC20; 0% = ACh EC20, 100% = maximal ACh. P08173. AID 624126. activation, % at 3 µM;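 active = activation above its plate's cutoff, the mean activation of sample wells plus 3 SD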
# CHRM4 antagonist – antagonists of human muscarinic M4 receptor (CHRM4); CHO-hM4 cells, ACh EC80, Fluo-8 calcium fluorescence; inhibition, % at 3 µM; 0.73% of 360,000 active;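 active = inhibition above its plate's cutoff, the mean inhibition of sample wells plus 3 SD, cut at about 27% in these data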;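 note: 0% = acetylcholine EC80 with DMSO and 100% = DMSO without agonist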
# CHO-K1 Ca antag – counter-screen for M1 antagonists: effect in parental CHO-K1 cells; 0.6% of 360,000 active; inhibition, % at 3 µM; ATP-induced calcium, Fluo-8 fluorescence; AID 602250;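 active = inhibition above a per-plate cutoff, the plate's mean sample inhibition plus 3 SD, cut at about 24% in these data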;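 note: 0% = DMSO plus EC80 ATP and 100% = DMSO alone without ATP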
# Numbers without * were called inactive.
SMILES,CHO-K1 Ca ag,CHO-K1 Ca PAM,CHRM4 agonist,M4 PAM,CHRM4 antagonist,CHO-K1 Ca antag
O=C(CC(c1ccccc1O)N1CCCCC1)N1CCCCC1 (stereo not drawn),0,-2,2,-29,78*,-1
OCCC1CN(Cc2c(F)cccc2Cl)CCN1C1CCCC1 (stereo not drawn),2,4,1,-21,26*,12
CCOC(=O)c1oc2ccc(CNC3CCCCC3)c(Cl)c2c1C,1,0,8,-17,55*,-2
COc1ccc(/C=N/NC(=O)c2nnn(-c3nonc3N)c2-c2cccs2)cc1OC,6,-2,15,-5,-11,2
CC(C)Cn1c(C23CC4CC(CC(C4)C2)C3)n[nH]c1=S,0,-4,-2,-14,27*,-8
COCCNC(=S)NC(=O)CC12CC3CC(CC(C3)C1)C2,-1,20,-3,6,-3,-11
Cc1n[nH]c(C)c1N1C(=O)c2cccc3c(N4CCCCCC4)ccc(c23)C1=O,83*,-3,85*,-29,41*,55*
CCOC(=O)C1(C)CCN1C(=O)c1c(F)cccc1F (stereo not drawn),0,6,1,6,-3,3
N#CC(C#N)=C(Nc1ccc(F)cc1)SCc1cccc(Br)c1,10,16,10,-15,19,26*
CCCC(O)(CCN1CCCCC1)c1ccc(OCC)cc1 (stereo not drawn),1,-5,0,-15,13,5
O=c1[nH]c(/C=C\c2cccc(F)c2)nc(O)c1[N+](=O)[O-],1,41*,1,0,4,-60
CCN(CC)S(=O)(=O)c1ccc(NC(=O)Nc2cccc(C(F)(F)F)c2)cc1,11,0,17,-11,9,28*
O=C(Nc1ccc2c(c1)Cc1ccccc1-2)c1cc2ccccc2o1,1,16,0,1,4,-13
Cc1ccc(C(C)C)c(OCCNC(=O)c2cncc(Br)c2)c1,2,11,3,6,-6,-3
Cc1ccc(-n2nnnc2SCn2nnc3ccccc3c2=O)c(C)c1,10,-8,13,-11,10,24*
Cc1cc(=O)oc2cc(Nc3ccccc3)ccc12,10,23,0,-11,0,-1
O=C(CN1CCC(C(=O)c2cccc(F)c2)CC1)NCc1cccs1,0,11,1,1,4,-6
CCCCn1c(N)c(N(CCC(C)C)C(=O)C(C)N2C(=O)c3ccccc3C2=O)c(=O)[nH]c1=O (stereo not drawn),1,13,0,22*,-21,-14
O=C(C[n+]1cccc2ccccc21)c1ccc(Br)cc1,1,11,1,-9,11,-3
CCOC(=O)CNC(=O)C1(c2ccccc2)CCCC1,0,-7,1,1,1,18
c1ccc(OCCCCN2CCCCC2)cc1,3,11,0,-7,9,0
COc1ccc(OC(C)C(=O)N2CC(C)OC(C)C2)cc1 (stereo not drawn),0,-8,2,3,1,-6
Cc1c(C(=O)c2cccc(F)c2)c2ccccn2c1CCC#N,1,18,2,2,-9,-22
CC(C)Cn1c(=O)oc2ccccc21,1,23,4,20*,-14,-12
Cc1ccc(NS(=O)(=O)c2ccc3c(c2)NC(=O)CC(=O)N3)cc1C,1,12,2,11,5,-15
O=C(Cn1nnc(-c2ccncc2)n1)N1CCc2ccccc21,0,-13,0,-2,0,-6
CCOC(=O)N1CCC(N(CCN(C)C)C(=S)Nc2ccc(F)c(Cl)c2)CC1,0,-12,2,-10,2,27*
COc1ccc(S(=O)(=O)Nc2cccc(N(C)S(C)(=O)=O)c2)cc1Br,16*,15,19,-20,18,2
COc1ccccc1N1C(=O)c2ccc(C(=O)Nc3ccccc3O)cc2C1=O,14,10,21,12,30*,2
